PubChem BioAssay AID504332 (National Center for Advancing Translational Sciences (NCATS), 2011)
The campaign covered roughly 350,000 compounds. About 31,000 (8.9%) were called active. Inconclusive results (about 15%) are left out. Shown is part of a subset that was picked to be rich in actives. A call without a number means that no potency is given here. Values without a mark were called inactive. The call rests on the fitted dose curve; in most records, active means well fitted inhibition curve with a large enough effect; inconclusive means small, poorly fitted or top-dose-only effect; inactive means no such curve, though single readings can be large or run the other way.

molecular target: Histone-lysine N-methyltransferase EHMT2 (Homo sapiens) (UniProt Q96KQ7); test: qHTS Assay for Inhibitors of Histone Lysine Methyltransferase G9a; settings: G9a H3K9 monomethylation, AlphaScreen, 2 h; series mostly up to 59 µM; further: nearly all actives have a fitted effect of over 75% in size
Sequence (Q96KQ7 913-1193 limits assumed): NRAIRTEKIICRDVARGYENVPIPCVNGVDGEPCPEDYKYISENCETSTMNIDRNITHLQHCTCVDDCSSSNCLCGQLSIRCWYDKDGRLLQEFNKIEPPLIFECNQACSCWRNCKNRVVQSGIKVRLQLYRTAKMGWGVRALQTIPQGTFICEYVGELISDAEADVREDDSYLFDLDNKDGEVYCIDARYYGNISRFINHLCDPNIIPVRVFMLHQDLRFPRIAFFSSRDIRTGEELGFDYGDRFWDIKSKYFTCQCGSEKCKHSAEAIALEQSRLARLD
Description: Methylated lysines, on the N-terminal tails of histone proteins serve as epigenetic markers to recruit factors that can then modify local chromatin structure to lead to functional consequences. G9a and other members of the SUV39 family of the SET domain-containing superfamily of histone lysine methyltransferases (HMT) have been identified to specifically methylate Lys9 of histone H3 (H3K9). G9a catalyzes the mono- and di-methylation of H3K9 in mammalian euchromatic regions, where the resulting H3K9me2 is indicative of transcriptional repression. […] The inhibition of G9a will result in transcriptional activation and work synergistically with DNA methyltransferase and histone deacetylase inhibitors, to kill cancer cells. This qHTS assay for identification of G9a inhibitors is a chemiluminescence based AlphaScreen (PerkinElmer). Methylation of biotinylated-histone peptide is measured through specific antibody-based detection, in conjunction with streptavidin-coated donor and anti-IgG antibody-coated acceptor beads. The method is particularly well suited for detection of inhibitors acting by the desired histone peptide competitive mechanism and is applicable to testing other HMTs. Although AlphaScreen has significant advantages with its utility in a variety of epigenetic target assays, the primary screening data provided in this deposition should be used with caution due to the prevalence of screening artifacts. An AlphaScreen counterscreen is highly recommended to be run against any putative actives to eliminate non specific artifacts. Alternatively, one can use other AlphaScreen assays in PubChem to filter out promiscuous hits. Quinn et al. A chemiluminescence-based method for identification of histone lysine methyltransferase inhibitors. Mol Biosyst 6(5): 782-8. 2010. PMID: 20567762 [2] Baell,Holloway. New substructure filters for removal of pan assay interference compounds (PAINS) from screening libraries and for their exclusion in bioassays. J Med Chem. 53(7):2719-40. 2010. PMID: 20131845 NIH Molecular Libraries Probe Production Network [MLPCN] NIH Chemical Genomics Center [NCGC] Structural Genomics Consortium (SGC) NIH Grant: 5U54 MH084681-02
To each well of a 1,536w plate, 2ul of HMT enzyme (final 20nM) were added, using a nanoliter dispenser. The G9a- and GLP-inhibitor BIX-01294 (CID: 25150857) are used as an intraplate control, with a 16-point titration in duplicate. A Kalypsys pin-tool transferred 23nl of library compound solution in DMSO to each well. Following a 15 min incubation of enzyme with compounds at room temperature, 1ul mixture of b-H3K9 peptide substrate (final 500nM) and SAM cofactor (final 20uM) were added. Reactions were allowed to proceed at room temperature for 2 hours. Methylated b-H3K9 peptide product was detected with 0.5 ug/mL rabbit polyclonal anti-monomethyl histone H3K9 antibody (Abcam Inc., Cambridge, MA) and 20 ug/mL each streptavidin-coated donor and anti-rabbit IgG acceptor AlphaScreen beads. Antibody and beads were added in a 1ul dispense, for a final volume of 4ul, and plates were incubated, protected from the light, for 10 min at room temperature. Microplates were then read on an EnVision multilabel plate reader using the 1,536 plate HTS AlphaScreen aperture (excitation time 80 ms, measurement time 240 ms).
Potency means the concentration at half of the fitted maximal effect.

Row | Compound | Potency | activity, negative = inhibition
1 | CCN(CC)c1ccc(/C=N/NC(=O)CNC(=O)c2cccnc2)cc1 | inactive | 
2 | NS(=O)(=O)c1cccc(NC(=O)COC(=O)/C=C/c2ccco2)c1 | 25.1 µM (active) | 
3 | COc1ccc(-c2nc3sc(CCNC(=O)C(C)(C)C)c(C)n3n2)cc1 | inactive | 
4 | Cc1ccc(NS(=O)(=O)c2ccc(C(=O)NCCCN3CCOCC3)cc2)cc1 | inactive | 
5 | CCc1nnc(NC(=O)C2CC(=O)N(c3ccc4c(c3)OCCO4)C2)s1 (stereo not given) | 10 µM (active) | 
6 | Cc1oc2c(c1C(=O)N1CCOCC1)C(=O)c1ccccc1C2=O | inactive | 
7 | Fc1ccc(C(Nc2ccc(Cl)c(C(F)(F)F)c2)c2nnc(-c3ccccc3)o2)cc1 (stereo not given) | inactive | 
8 | O=C(COc1cccc2ccccc12)Nc1cc(S(=O)(=O)N2CCOCC2)ccc1N1CCOCC1 | inactive | 
9 | CC(C)CCN1NC2(CCC(C)CC2)NC1=S (stereo not given) | 11.2 µM (active) | 
10 | Cc1ccc(NC(=O)C2CC(c3ccc(F)cc3)=NO2)cc1 (stereo not given) | inactive | 
11 | COc1ccccc1NC(=O)C1=C(C)Nc2ncnn2C1c1sccc1C (stereo not given) | inactive | 
12 | COc1cc(C(=O)NCC(=O)N2CC=C(c3ccccc3)CC2)cc(OC)c1OC | inactive | 
13 | CC1(C)NC(=O)N(CC(=O)N2CCN(S(=O)(=O)c3ccccc3F)CC2)C1=O |  | 22.5% [at 12.7 µM]
14 | O=C(Nc1ccc(C2CC2(Cl)Cl)cc1)c1cccc([N+](=O)[O-])c1 (stereo not given) | inactive | 
15 | Cn1ccnc1SCC(=O)Nc1ccc2c(c1)OCCO2 |  | 34.5% [at 102 µM]
16 | C/C(N)=C(/C#N)C(=O)COC(=O)C1=NN(c2ccccc2)C(=O)CC1 | inactive | 
17 | CN(C)c1ccc(C(CC(=O)O)C(=O)O)cc1 (stereo not given) | 56.2 µM (active) | 
18 | COc1cc2c(=O)c(S(=O)(=O)c3ccc(C(C)C)cc3)cn(Cc3ccccc3C)c2cc1OC | inactive | 
19 | O=C(c1ccc(C(F)(F)F)cc1)C1CCCN(C(=O)c2csnn2)C1 (stereo not given) | inactive | 
20 | Cc1cccc(NC(=O)Cn2nc(-c3ccc(Cl)cc3)c3ccccc3c2=O)c1 | inactive | 
21 | CN1C(C(=O)NCc2ccco2)CC2Cn3c(nc4ccccc43)C21 (stereo not given) |  | 16.2% [at 2.33 µM]
22 | CCOCCCNC(=O)c1c(NC(=O)Cc2coc3ccc(C)cc23)sc2c1CCC2 | inactive | 

Row | Compound | Potency | activity, negative = inhibition
23 | CCOC(=O)c1ccc(CSc2nnc3cc(C)c4ccccc4n23)cc1 | inactive | 
24 | Cc1cccc(-c2oc3ccc(-c4ccc5c(c4)OCO5)cc3c2C#Cc2cncn2C)c1 |  | 7.97% [at 0.501 µM]
25 | S=c1[nH]nc(-c2cccs2)n1/N=C/c1cccs1 | 1.26 µM (active) | 
26 | Cc1ccc(CNC(=O)CCc2c(C)nc3c(c(C)nn3-c3ccccc3)c2C)cc1 | inactive | 
27 | Cc1cc(C)cc(NC(=O)CSc2nc3nccnc3c(=O)n2CCc2c[nH]c3ccccc23)c1 | inactive | 
28 | CC(C)c1ccc2oc(-c3cc(NC(=O)c4cccs4)ccc3Cl)nc2c1 | inactive | 
29 | Cc1ccc(N(CC(=O)NCC2CCCO2)C(=O)CNS(=O)(=O)c2ccc(Cl)cc2)cc1 (stereo not given) | 1 µM (active) | 
30 | COc1ccc(C=Nc2cccc3ncccc23)cc1 | inactive | 
31 | COc1ccc([C@H]2CC(=O)C=C(/C=C/c3ccc(Cl)cc3)C2)cc1 |  | 9.28% [at 2.33 µM]
32 | COC(=O)C1=C(O)/C(=C/c2ccc(OCC(=O)Nc3ccccc3)cc2)N=C1C | inactive | 
33 | Cc1ccsc1/C=N/n1c(=S)[nH]nc(C)c1=O | inactive | 
34 | COc1cc(C2CC(=O)N3CN(Cc4ccccc4)CSC3=C2C#N)ccc1OCc1ccccc1 (stereo not given) | 0.891 µM (active) | 
35 | COc1ccc(-n2nc(C(=O)NCC(=O)N3CCN(c4ccccc4OC)CC3)c3ccccc3c2=O)c(OC)c1 |  | -74.2% [at 102 µM]
36 | CC(=O)NS(=O)(=O)c1ccc2c(c1)Cc1cc(S(=O)(=O)NC(C)=O)ccc1-2 |  | -3.76% [at 0.501 µM]
37 | CN(c1ccccc1)S(=O)(=O)c1cccc(C(=O)NNC(=O)c2ccncc2)c1 | inactive | 
38 | CC(=O)c1sc(N)nc1C |  | -2.73% [at 2.33 µM]
39 | O=C(COC(=O)Cc1ccc(Br)cc1)Nc1ccc(N2CCOCC2)cc1 | inactive | 
40 | COc1ccc(CC(=O)NCCc2sc3nc(-c4ccc(OC)cc4)nn3c2C)cc1 | inactive | 
41 | COC(=O)c1ccccc1SC1CC(=O)N(c2cccc(C)c2)C1=O (stereo not given) | 44.7 µM (active) | 
42 | CNC(=S)NNC(=O)c1oc2nc(-c3ccccc3)cc(-c3ccco3)c2c1N | 10 µM (active) | 
43 | C=CC(=O)c1ccc2ccccc2c1 | 1.26 µM (active) | 
44 | O=C(Cc1ccc(Cl)cc1)Nc1ccc2nn(-c3ccc(Cl)cc3)nc2c1 | inactive | 

Row | Compound | Potency | activity, negative = inhibition
45 | O=C(CSc1nnc(-c2cccs2)n1-c1ccccc1)NCc1ccco1 |  | -5.59% [at 12.7 µM]
46 | CCCCCn1c(=O)[nH]c2cc(C(=O)Nc3ccc(F)cc3)ccc2c1=O | inactive | 
47 | COc1cc(OC)c(N2CC(C(=O)Nc3cc(Cl)ccc3N3CCOCC3)CC2=O)cc1Cl (stereo not given) | inactive | 
48 | N#Cc1ccc(C2N=C(c3ccccc3)NO2)cc1 (stereo not given) | inactive | 
49 | COc1cc(C2C3C(=O)N(c4ccccc4)C(=O)C3ON2c2ccccc2)ccc1O (stereo not given) | inactive | 
50 | O=C(COc1ccccc1[N+](=O)[O-])NC1CC1 | inactive | 
51 | O=c1[nH]c(N2CCOCC2)nc2ccccc12 | inactive | 
52 | C=CCNC(=S)N/N=C/c1ccc(C)s1 |  | 72.7% [at 12.7 µM]
53 | COc1ccc(S(=O)(=O)NCc2cccnc2)cc1NC(=O)c1ccc(C)cc1 | inactive | 
54 | CC(=O)c1cccc(Nc2ccc3cc(S(=O)(=O)N4CCC(C)CC4)ccc3n2)c1 | inactive | 
55 | O=C(Nc1nc2c(s1)CCCC2)c1ccccc1F | 12.6 µM (active) | 
56 | CCOc1ccc(S(=O)(=O)N2CCC(C(=O)OCc3ccc(OC)cc3)CC2)cc1 |  | 4.98% [at 102 µM]
57 | COc1ccc(-n2cnnc2SCC(=O)Nc2cccc([N+](=O)[O-])c2)cc1 |  | -3.5% [at 102 µM]
58 | CCCC1(C(=O)OCC)NC(c2ccc(N(C)C)cc2)C2C(=O)N(c3ccc4c(c3)OCCO4)C(=O)C21 (stereo not given) | 8.91 µM (active) | 
59 | COc1ccc(N(C)S(=O)(=O)c2ccc3c(c2)CC(C)N3C(=O)C2CC2)c(OC)c1 (stereo not given) | inactive | 
60 | O=C(Cn1c(-c2cccs2)cc2ccccc21)NCCc1ccc(Cl)cc1 | inactive | 
61 | CC(C)(C)c1ccc(OCC(=O)N2CCC(c3nc4ccccc4s3)CC2)cc1 | inactive | 
62 | CC(C)OCC(O)CN1CCN(C(c2ccccc2)c2ccccc2)CC1 (stereo not given) | 50.1 µM (active) | 
63 | CCOC(=O)c1cc2ccccc2n1CC(=O)c1ccccc1 | inactive | 
64 | O=C(C1CC(=O)N(C2CCCC2)C1)N1CCN(c2cccc(C(F)(F)F)c2)CC1 (stereo not given) | inactive | 
65 | COc1cccc(C2/C(=C(/O)c3ccc(F)cc3)C(=O)C(=O)N2CCN(C)C)c1 (stereo not given) | inactive | 
